High-throughput results: PubChem, National Center for Advancing Translational Sciences (NCATS)
This is a sample that favours compounds with a hit; in the whole collection about 21% have one here.
HCV inh = inhibitors of hepatitis C virus infection. Huh7.5.1 HCVcc-Cre infection, luciferase reporter, 44 h. actives 3.4% (n = 340,000). Potency, µM (top dose mostly 41.8 µM), for inactives: at the highest dose activity change, negative = inhibition, usual class: inhibitors; further: potency means the concentration at half of the fitted maximal effect; on the % scale 0 is the no-effect control and ±100 the full control effect
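HCVcc-Cre virus at an moi near 0.5 was added right after compound to cells cultured 4 h from seeding (1,000 cells/well). Luciferase activity was determined 44 h later, 15 min after substrate addition at RT.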
Cycloheximide cs = affects cycloheximide protein synthesis inhibition readout, counter-screen; cell reporter, cycloheximide protein synthesis inhibition counterscreen; max response, %; actives 12% (n = 300,000); AID 2314; in the data active means max response mostly above about 13%, no sharp cut-off; inactive means mostly below about 14%; further: read at 38.3 µM for the half of the compounds with a filed dose; 0% is about no effect
Shiga toxin inh = Shiga toxin inhibition; Vero cells, Shiga toxin protein synthesis inhibition reporter; inhibition, % at 38.7 µM; actives 9.2% (n = 290,000); AID 2315; in the data active means inhibition mostly above about 28%, no sharp cut-off; inactive means mostly below about 43%; further: 0% is about no effect
AMA1 RON2 block = AMA1-RON2 (P. falciparum) interaction inhibition. Potency, µM (highest dose often 58.2 µM), inactives show at the top dose activity change, negative = inhibition, actives largely listed as inhibitors. actives 0.2% (n = 360,000). AID 720542. AlphaScreen AMA1-biotinylated RON2 peptide binding;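 further: potency means the concentration at half of the fitted maximal effect; 0% = vehicle wells and -100% = peptide control; nearly all actives have a fitted effect of over 45% in size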
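AMA1 (3D7) with his tag at 25 nM final met compounds first, then biotinylated RON2 peptide at 25 nM; detection used donor plus acceptor beads, 10 µg/mL apiece, read by AlphaScreen after 30 min at room temperature.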
Pf growth 48h = inhibits P. falciparum growth in the first generation, 48 h | P. falciparum luciferase growth in erythrocytes, 48 h | Potency, µM (top dose mostly 28.7 µM), for inactives: top-dose activity change, negative = inhibition, most hits filed as inhibitors | actives 5.9% (n = 310,000); further: potency means the concentration at half of the fitted maximal effect; on the % scale 0 is the no-effect control and ±100 the full control effect
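Erythrocytes infected with P. falciparum carrying an integrated firefly luciferase reporter (2% hematocrit, 0.1% parasitemia final) were exposed to compounds in RPMI 1640 with 0.5% Albumax at 37 C, 5% CO2. Growth inhibition was scored as reduced luminescence.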
Pf growth 96h = P. falciparum growth inhibition at 96 hours. P. falciparum luciferase reporter growth, 96 h. actives 6.9% (n = 320,000). Potency, µM (top dose mostly 28.7 µM), without a hit: at the highest dose activity change, negative = inhibition, usual class: inhibitors; further: potency means the concentration at half of the fitted maximal effect; on the % scale 0 is the no-effect control and ±100 the full control effect
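Infected RBCs, 2% Hct / 0.05% parasitemia final; luciferase-reporter P. falciparum; cpd 96 h, 37 C, 5% CO2; luciferase detection reagent; luminescence.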
* hit, by the source's call. Unless noted, the call rests on the fitted dose curve; in most records, active means well fitted curve in the direction sought with a large enough effect; inconclusive means small, poorly fitted or top-dose-only effect, or another doubt; inactive means no such curve, though single readings can be large; an effect the other way counts as inactive or inconclusive.

`Cc1nn(-c2ccccc2)c(C)c1/C=N/NC(=O)CSc1nnc(SCc2cccc3ccccc23)s1` gave HCV inh 14µM*, Cycloheximide cs 7, Shiga toxin inh 16, AMA1 RON2 block -1%, Pf growth 48h -26% and Pf growth 96h 10µM*.
For O[C@@H]1CN(Cc2cccs2)[C@@H](c2ccccc2)C[C@H]1n1cc(C2CC2)nn1 the results were AMA1 RON2 block 18%.
`CC1C(=O)N(Cc2cn(CCC3OCCO3)nn2)CCS(=O)(=O)N1Cc1ccc(-c2ccc(Cl)cc2)cc1` (centres undefined) gave AMA1 RON2 block 0%.
Screening CCN(CC)C(=O)c1cc2c(=O)c3cc(F)ccc3oc2nc1C returned HCV inh inconclusive, Cycloheximide cs 39*, Shiga toxin inh 64*, AMA1 RON2 block -10%, Pf growth 48h 51% and Pf growth 96h 23%.
Screening CCOC(=O)N/N=C\c1ccc([N+](=O)[O-])o1 returned HCV inh inconclusive, Cycloheximide cs -3, Shiga toxin inh -4, AMA1 RON2 block -2%, Pf growth 48h inconclusive and Pf growth 96h 8.3µM*.
`COc1ccc(C2c3cc(OC)c(OC)cc3CCN2C(=O)c2cccc([N+](=O)[O-])c2)cc1OC` (centres undefined) gave HCV inh -14%, Cycloheximide cs -5, Shiga toxin inh -18, AMA1 RON2 block -20%, Pf growth 48h inconclusive and Pf growth 96h 9.3µM*.
For CN1CCN(c2nc3c(c(=O)[nH]c(=O)n3C)n2Cc2ccc(Cl)cc2)CC1 the results were HCV inh 6%, Cycloheximide cs 2, Shiga toxin inh -5, AMA1 RON2 block 6%, Pf growth 48h inconclusive and Pf growth 96h inconclusive.
`CCc1cc(C(=O)Nc2cc(S(=O)(=O)N3CCCCC3)ccc2N2CCN(C)CC2)sc1C` gave AMA1 RON2 block -23%.
COc1c(Br)cc(C(N)=O)cc1OCc1ccccc1 was read as HCV inh inconclusive, Cycloheximide cs 6, Shiga toxin inh -4, AMA1 RON2 block -8%, Pf growth 48h -11% and Pf growth 96h -4%.
Screening O=C(CCN1CCCCC1)c1cccc(Cl)c1 returned HCV inh 4% and AMA1 RON2 block -15%.
`O=S(=O)(NCCC1=CCCCC1)c1ccc(OC(F)(F)F)cc1` gave HCV inh 0%, AMA1 RON2 block 20%, Pf growth 48h 8% and Pf growth 96h 33%.
`O=C(Cn1cnc2c(nnn2Cc2ccc(F)cc2)c1=O)Nc1ccc2c(c1)OCCO2` gave HCV inh 4%, Cycloheximide cs 2, Shiga toxin inh -2, AMA1 RON2 block -10%, Pf growth 48h 2% and Pf growth 96h 25%.
O=C(COc1ccc(Cl)cc1Br)Nc1ccncc1 was read as HCV inh inconclusive, Cycloheximide cs 58*, Shiga toxin inh 47*, AMA1 RON2 block 0%, Pf growth 48h 1% and Pf growth 96h inconclusive.
`O=C(Nc1ccccn1)c1ccc(S(=O)(=O)N2CCCC2)cc1` gave HCV inh -3%, AMA1 RON2 block 3%, Pf growth 48h 34% and Pf growth 96h 33%.
For COc1cccc2oc3ccc(C#Cc4ccccn4)cc3c(=O)c12 the results were HCV inh -22%, Cycloheximide cs 66*, Shiga toxin inh 47*, AMA1 RON2 block -1%, Pf growth 48h 134% and Pf growth 96h inactive.
CCC(=O)N/N=C/c1ccc(OS(=O)(=O)c2ccccc2)cc1 was read as HCV inh -4%, Cycloheximide cs -2, Shiga toxin inh -10, AMA1 RON2 block 5%, Pf growth 48h 10µM* and Pf growth 96h inconclusive.
For COc1ccccc1OCc1nnc(SCC(=O)NCc2ccco2)n1-c1ccccc1 the results were HCV inh 4%, Cycloheximide cs 12*, Shiga toxin inh 9, AMA1 RON2 block 5%, Pf growth 48h -17% and Pf growth 96h 5%.
For CS(=O)(=O)N(CC(=O)N1CCCC1)C1CCCCC1 the results were AMA1 RON2 block -8%.
Screening O=C(Nc1ccccc1)Nc1cc(Cl)cc(Cl)c1 returned HCV inh inconclusive, Cycloheximide cs 25, Shiga toxin inh 39 and AMA1 RON2 block 5%.
O=C(CSc1ncccc1-c1nc2ccccc2[nH]1)Nc1ccc2c(c1)OCCO2 was read as HCV inh -26%, Cycloheximide cs 68*, Shiga toxin inh 92*, AMA1 RON2 block -8%, Pf growth 48h -4% and Pf growth 96h -25%.
Cc1ccc(C(=O)N2CCc3ccccc32)cc1 was read as HCV inh -20%, Cycloheximide cs 31*, Shiga toxin inh 90*, AMA1 RON2 block 4%, Pf growth 48h 35% and Pf growth 96h 148%.
CN(C)C(=O)c1ccc(NC(=O)c2cccc(S(=O)(=O)N3CCCCCC3)c2)cc1 was read as HCV inh inconclusive, AMA1 RON2 block -3%, Pf growth 48h inconclusive and Pf growth 96h 5.2µM*.
`O=C(N1CCCC1)C12CCC3CC(CC(C3)C1)C2` gave HCV inh 2%, Cycloheximide cs -4, Shiga toxin inh -12, AMA1 RON2 block -15% and Pf growth 96h 9.3µM*.
Screening Cc1ccc(C)c(OCC(=O)Nc2cc(NC(=O)COc3cc(C)ccc3C)cc(C(=O)O)c2)c1 returned HCV inh 14%, Cycloheximide cs -2, Shiga toxin inh 13, AMA1 RON2 block -16%, Pf growth 48h 15% and Pf growth 96h 8.3µM*.
O=C(CN1C(=O)CSc2ccc(S(=O)(=O)N3CCCCC3)cc21)NCc1ccccc1 was read as HCV inh -10%, Cycloheximide cs -7, Shiga toxin inh -7, AMA1 RON2 block 11%, Pf growth 48h -15% and Pf growth 96h 4.1µM*.
